Assay outcomes (PubChem BioAssay)
The entries come from a sample that favours hits as a whole.
U2OS ROS induce: cancer cell ROS induction; U2OS ROS induction, H2DCF-DA fluorescence; ROS induction (% of piperlongumine), % at 10 µM; hit rate 2% among 46,000; AID 624156; in the data active = ROS induction above about 79%, passing the limit was not always enough; inconclusive = no clear call, values can overlap the other calls;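 also: 0% = DMSO vehicle median and 100% = reference compound median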
NOMO-1 viab: STK33 inhibitor candidate reducing NOMO-1 cell viability; hit rate 7.5% among 37,000; AID 2330; inhibition, % (concentration not given with the values); NOMO-1 AML viability, CellTiter-Glo luminescence, 72 h; in the data active = inhibition above about 80%; inconclusive = no clear call, values can overlap the other calls
Active calls of the source: *; ? = inconclusive; . = no result given.

SMILES | U2OS ROS induce | NOMO-1 viab
C[C@@H]1CCCCO[C@@H](CN(C)S(C)(=O)=O)[C@@H](C)CN([C@H](C)CO)C(=O)c2cc(NS(=O)(=O)c3cn(C)cn3)ccc2O1 | -6.2 | -2.2
COC(=O)CCCCCCC(=O)N/N=C/c1cc(OC)c(OC)cc1[N+](=O)[O-] | 118.5* | .
COc1ccc(NC(=O)Nc2cccc3c2O[C@@H](CN(C)Cc2ccc(Oc4ccccc4)cc2)[C@@H](C)CN([C@H](C)CO)C3=O)cc1 | 48.5 | 116.8*
C[C@@H]1CN([C@H](C)CO)C(=O)Cc2cc(NC(=O)Nc3ccc(C(F)(F)F)cc3)ccc2O[C@H]1CN(C)Cc1ccc(C(=O)Nc2ccccc2N)cc1 | -18.3 | 23.8
C[C@@H]1CCCCO[C@@H](CN(C)Cc2ccc(C(=O)O)cc2)[C@@H](C)CN([C@H](C)CO)C(=O)c2cc(NC(=O)Cc3ccccc3)ccc2O1 | -9.9 | -13.5
COc1ccc(NC(=O)Nc2ccc3c(c2)CC(=O)N([C@@H](C)CO)C[C@H](C)[C@H](CN(C)Cc2ccncc2)O3)cc1 | 0.2 | -0.2
C[C@H](CO)N1C[C@H](C)[C@@H](CN(C)Cc2ccc(Oc3ccccc3)cc2)Oc2c(NC(=O)Nc3ccccc3)cccc2C1=O | 101.2* | 84.9*
C[C@@H]1CN([C@H](C)CO)C(=O)c2cc(NC(=O)Nc3ccc4c(c3)OCO4)ccc2O[C@H]1CN(C)C(=O)Nc1ccc(C(F)(F)F)cc1 | 0.4 | 23.2
C[C@@H]1CN([C@@H](C)CO)C(=O)Cc2cc(NC(=O)Nc3ccc(F)cc3)ccc2O[C@@H]1CN(C)Cc1ccc(C(=O)Nc2ccccc2N)cc1 | ? | 113.3*
COc1ccc(S(=O)(=O)Nc2ccc3c(c2)C(=O)N([C@H](C)CO)C[C@H](C)[C@@H](CN(C)S(=O)(=O)c2ccc(C)cc2)OCCCC[C@@H](C)O3)cc1 | 20.5 | 48.3
C[C@H]1CN([C@@H](C)CO)C(=O)c2cc(NS(=O)(=O)c3ccc(Cl)cc3)ccc2O[C@@H]1CN(C)S(C)(=O)=O | -7.4 | 18.5
O=C(Nc1ccc2c(c1)C(=O)OC2)c1cc2ccccc2s1 | -5.5 | .
C[C@H]1CN([C@@H](C)CO)C(=O)c2cc(NS(=O)(=O)c3ccc(F)cc3)ccc2O[C@H]1CN(C)Cc1ccc(Oc2ccccc2)cc1 | -4.7 | 11.0
C[C@H](CO)N1C[C@H](C)[C@H](CN(C)Cc2ccncc2)Oc2ccc(NC(=O)Cn3cnnn3)cc2CC1=O | 13.7 | 15.1
O=C(COc1ccc(S(=O)(=O)NC2CCCCC2)cc1Cl)N1CCOCC1 | -2.4 | 4.2
COc1ccc(NC(=O)N(C)C[C@@H]2Oc3ccc(NC(=O)CCCN(C)C)cc3C(=O)N([C@H](C)CO)C[C@H]2C)cc1 | -5.8 | 20.8
C[C@@H]1CN([C@@H](C)CO)C(=O)c2cc(NC(=O)Nc3ccc(C(F)(F)F)cc3)ccc2O[C@@H]1CN(C)Cc1ccccc1 | 16.7 | 119.5*
C[C@H](CO)N1C[C@H](C)[C@H](CN(C)Cc2ccc(Cl)c(Cl)c2)Oc2ccc(NC(=O)CCC(F)(F)F)cc2C1=O | 9.9 | -5.0
CCCCC[C@H](O)/C=C/[C@H]1C=CC(=O)[C@@H]1C/C=C\CCCC(=O)O | -3.5 | 40.9
COc1ccc(CN(C)C[C@@H]2OCCCC[C@@H](C)Oc3ccc(NC(=O)Nc4ccc(OC)cc4)cc3C(=O)N([C@H](C)CO)C[C@@H]2C)cc1 | 41.2 | 22.4
CN(C)CCCNc1ncnc2c1sc1nc(N3CCOCC3)c3c(c12)CCC3 | -28.8 | 97.8*
CSc1ccccc1N1C(=O)CC(Sc2ccccc2C(=O)O)C1=O (stereo not drawn) | -3.1 | .
C[C@H](CO)N1C[C@H](C)[C@H](CN(C)Cc2ccc(C(F)(F)F)cc2)Oc2ccc(NS(=O)(=O)c3ccc(F)cc3)cc2CC1=O | 0.9 | 103.5*
CC(C)NC(=O)Nc1ccc2c(c1)C(=O)N([C@@H](C)CO)C[C@H](C)[C@@H](CN(C)Cc1ccc(C(=O)Nc3ccccc3N)cc1)O2 | -5.5 | .
C[C@@H]1CCCCO[C@H](CN(C)Cc2ccccc2)[C@@H](C)CN([C@H](C)CO)C(=O)c2cc(NC(=O)CCC(F)(F)F)ccc2O1 | -2.4 | -0.2
SMILES | U2OS ROS induce | NOMO-1 viab
Cc1c(C(=O)NC2CCN(Cc3ccccc3)CC2)cnn1-c1ccc(F)cc1 | -9.1 | .
C=CCNC(=O)[C@@H]1[C@H]2C(=O)O[C@H](c3ccccc3)[C@H](c3ccccc3)N2[C@H](c2ccccc2OCCO)[C@@]12C(=O)Nc1ccc(C#CC3(O)CCCCCC3)cc12 | 145.7* | .
O=C(CSc1nnc(-c2ccccc2[N+](=O)[O-])o1)c1cccs1 | -25.8 | -14.7
COC(=O)c1ccccc1NC(=O)c1ccc(N(C)S(=O)(=O)c2ccc(OC)c(OC)c2)cc1 | 13.9 | 5.9
O=C(Oc1c(CN2CCOCC2)cc(Cl)c2cccnc12)c1ccc(F)cc1 | . | 108.8*
CC(C)NC(=O)Nc1ccc2c(c1)CC(=O)N([C@@H](C)CO)C[C@H](C)[C@@H](CN(C)Cc1ccc(Cl)c(Cl)c1)O2 | 13.1 | -2.3
